From PubChem BioAssay
Only some compounds are listed: those with a hit (about 9.9% of all), similar ones and a draw of the others.
ALDH1A1 inh = blocks purified human ALDH1A1 activity; Potency, µM (highest dose often 75.3 µM), for the others: at the top dose activity, negative = inhibition, hits mostly inhibitors; hit rate 7.3% among 220,000; Purified ALDH1A1, NADH fluorescence, propionaldehyde substrate;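 note: plate controls were no enzyme wells and a reference inhibitor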
Target sequence (P00352 whole entry, looked up): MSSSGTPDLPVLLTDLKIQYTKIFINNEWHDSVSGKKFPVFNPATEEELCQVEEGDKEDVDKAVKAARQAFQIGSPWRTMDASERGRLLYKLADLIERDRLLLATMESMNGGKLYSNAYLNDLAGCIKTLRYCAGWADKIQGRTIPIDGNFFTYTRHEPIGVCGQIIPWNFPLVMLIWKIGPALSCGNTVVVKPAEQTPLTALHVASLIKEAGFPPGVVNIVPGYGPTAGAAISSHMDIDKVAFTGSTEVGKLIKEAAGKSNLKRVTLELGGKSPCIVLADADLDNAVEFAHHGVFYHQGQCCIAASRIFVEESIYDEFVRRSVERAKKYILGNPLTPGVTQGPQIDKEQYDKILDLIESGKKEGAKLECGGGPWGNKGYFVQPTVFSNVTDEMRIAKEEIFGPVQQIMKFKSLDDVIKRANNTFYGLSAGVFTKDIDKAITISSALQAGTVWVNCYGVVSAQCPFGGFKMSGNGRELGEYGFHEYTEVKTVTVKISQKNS
Tau fibril ThT = blocks human tau fibril formation measured by thioflavin T | P10636 | recombinant tau K18 P301L, heparin-induced fibrillization, ThT fluorescence | Potency, µM (highest dose often 57.4 µM), without a hit: at the top dose activity, negative = inhibition, actives largely listed as inhibitors | hit rate 2.1% among 270,000; active = well fitted curve in the direction sought with a large enough effect; inconclusive = small, poorly fitted or top-dose-only effect, or another doubt; inactive = no such curve, though single readings can be large; an effect the other way counts as inactive or inconclusive; note: nearly all actives have a fitted effect of over 55% in size
Target sequence (P10636 561-689 P618L limits assumed): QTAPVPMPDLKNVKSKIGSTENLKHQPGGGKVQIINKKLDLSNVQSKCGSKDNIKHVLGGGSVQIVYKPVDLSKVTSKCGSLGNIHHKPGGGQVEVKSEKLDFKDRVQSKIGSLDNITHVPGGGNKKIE
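Heparin-induced fibrillization of the P301L-mutant K18 repeat-domain fragment of human tau was followed by ThT binding in quantitative high-throughput format.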
KDM4E inh = JMJD2E (human) inhibition; B2RXH2; JMJD2E catalytic domain, FDH-coupled NADH fluorescence (FDH is formaldehyde dehydrogenase); Potency, µM (titrated, usually from 57.1 µM), inactives show at the top dose activity change, negative = inhibition, hits mostly inhibitors; hit rate 1.6% among 230,000;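 note: 0% = wells with enzyme and -100% = buffer wells without enzyme; nearly all actives have a fitted effect of over 50% in size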
HPGD block = HPGD (human) dehydrogenase inhibition | P15428 | purified HPGD, NADH fluorescence kinetic, PGE2 substrate | Potency, µM, for the others: top-dose activity change, negative = inhibition, most hits filed as inhibitors | hit rate 4.3% among 150,000
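NADH formation kinetics: reaction with 30 uM PGE2 and 1 mM NAD+ (final), 20 nM enzyme, Tris-HCl pH 8 with Tween 20, after 15 min compound preincubation at room temperature. Fluorescence change, last versus first of five reads.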
Tau fluor counter = counter-screen for tau fibril formation inhibitors; hit rate 0.93% among 280,000; tau K18 P301L (four-repeat tau fragment) Alexa594 fluorescence, heparin fibrillization; Potency, µM (titrated, usually from 57.7 µM), for the others: top-dose activity change, negative = decrease; active = well fitted curve in the direction sought with a large enough effect; inconclusive = small, poorly fitted or top-dose-only effect, or another doubt; inactive = no such curve, though single readings can be large; an effect the other way counts as inactive or inconclusive; note: nearly all actives have a fitted effect of over 55% in size
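Human K18 P301L tau (15 uM unlabeled plus 0.24 uM Alexa 594-labeled, final) in 100 mM sodium acetate pH 7 was mixed with compound and 20 uM heparin and incubated 6 hr at 37 C.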
Tau FP inhib = blocks human tau fibril formation measured by polarization. P10636. K18 P301L tau heparin fibrillization, Alexa594 FP, 6 h. Potency, µM (series often up to 57.7 µM), without a hit: at the top dose activity, negative = inhibition, hits mostly inhibitors. hit rate 0.39% among 280,000. AID 1468; active = well fitted curve in the direction sought with a large enough effect; inconclusive = small, poorly fitted or top-dose-only effect, or another doubt; inactive = no such curve, though single readings can be large; an effect the other way counts as inactive or inconclusive; note: nearly all actives have a fitted effect of over 55% in size
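Human K18 P301L fragment (15 uM unlabeled plus 0.24 uM Alexa 594-labeled) in 100 mM sodium acetate pH 7 with compound, aggregation induced by 20 uM heparin for 6 hr at 37 C. ThT (30 uM) added for 1 hr, then Alexa 594 FP read.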
Numbers without * were called inactive; ? = inconclusive; . = no result shown; [ ] = dose if it differs, or a comment. Unless noted, calls come from the whole dose curve; as a rule, active = well fitted inhibition curve with a large enough effect (not every such curve was filed as active); inconclusive = small, poorly fitted or top-dose-only effect, or another doubt; inactive = no such curve, though single readings can be large or run the other way. Unless noted, % is set by controls: 0 for no effect and ±100 for the full control effect; potency is the fitted concentration of half-maximal effect.

SMILES | ALDH1A1 inh | Tau fibril ThT | KDM4E inh | HPGD block | Tau fluor counter | Tau FP inhib
Cc1cc2c(n1-c1ccc(Cl)cc1)CC(C)(C)CC2=O | -4% | -14% | -2% | -15% | -5% | 1%
Oc1ccc(Nc2nc(-c3ccc4ccccc4c3)cs2)cc1 | ? | 5µM* | ? | ? | 7.9µM*[quencher] | ?
O=C1C=CC2(OCCCO2)C(Br)=C1CO | 2% | 16µM* | 2% | ? | -10% | ?
CNC(=S)N(CCc1c(C)[nH]c2ccc(Cl)cc12)Cc1cc(OC)c(OC)c(OC)c1 | 2% | -4% | 3% | -15% | -6% | -4%
COC(=O)Cc1ccc(NC(=S)NCCSc2ccc(Cl)cc2)cc1 | . | -14% | -22% | . | 7.9µM*[quencher] | ?
COc1ccc(-c2ccc3c(N)c(C(=O)NCc4ccc(C)cc4)sc3n2)cc1 | . | -8% | . | . | ? | -5%
Cn1cnnc1Sc1ccc(/C=C/C(=O)c2ccc(O)cc2)cc1[N+](=O)[O-] | -2% | 14µM* | 1% | . | ? | 2%
CCCc1ccc(OC(=O)c2ccc(O)cc2Cl)cc1 | 4% | ? | 3% | . | ? | 28µM*
O=C(O)c1ccc(Cl)c(S(=O)(=O)Nc2ccccc2F)c1 | 1% | . | . | -7% | . | .
CCN(CC)c1ccc(C=Nc2ccc(C)cc2C)c(O)c1 | 20µM* | ? | 10% | . | -15% | 4%
CCCOc1c(Cl)cc(/C=N/O)cc1OCC | ? | ? | 0% | 25µM* | -28% | ?
Cn1c(N)c(C(=O)CSc2nnnn2-c2ccccc2)c(=O)n(C)c1=O | . | 9% | 3% | . | 4% | -4%
CCc1n[nH]c(=S)n1/N=C/c1ccc(N(CC)CC)cc1 | 10µM* | ? | ? | . | -29% | 2%
O=S(=O)(Nc1ccc(F)c(C(F)(F)F)c1)c1ccc(N2CCCCS2(=O)=O)cc1 | . | 3% | . | . | -20% | -12%
Cc1cc(=O)[nH]c2nnc(SCC(N)=O)n12 | . | 0% | . | . | 1% | -6%
CC(=O)OCC(=O)[C@]1(O)C(OC(C)=O)CC2C3CCC4=CC(=O)C=C[C@@]4(C)[C@]3(F)C(O)C[C@]21C (some centres undefined) | 7% | 2% | -2% | -4% | -3% | 1%
Cc1ccc(C(Nc2ccccn2)c2ccc3cccnc3c2O)cc1 (centres undefined) | . | ? | . | . | -24% | 9%
Cc1cc(C)c(C#N)c(SCc2ccccc2C)n1 | -10% | -9% | -3% | -17% | -12% | -6%
O=C(c1ccc(Cl)c([N+](=O)[O-])c1)N1CCN(Cc2ccc3c(c2)OCO3)CC1 | 19µM* | -14% | -3% | . | -17% | 0%
O=C(CSc1ccccc1)NCc1ccco1 | 6% | -4% | 9% | 28µM* | -1% | -9%
C#CCOc1ccc(C2C(C(=O)OC)=C(C)NC3=C2C(=O)c2ccccc23)cc1OCC (centres undefined) | . | ? | . | . | 11µM*[quencher] | -4%
CC(C)c1[nH]nc2c1C(c1cccnc1)C(C#N)=C(N)O2 (centres undefined) | 8.9µM* | 1% | -2% | 0% | 6% | -1%
O=C(Nc1ccon1)c1ccc(S(=O)(=O)N2CCOCC2)cc1 | 1% | -7% | 1% | . | -4% | -5%
CC(Sc1ccsc1[N+](=O)[O-])C(=O)NCCc1ccc(Cl)cc1 (centres undefined) | 3.2µM* | ? | -3% | -11% | ? | ?
CCOC(=O)c1c(NC(=O)CN2CCCc3ccccc32)sc(C(C)=O)c1C | -11% | -5% | -2% | . | -8% | -4%
SMILES | ALDH1A1 inh | Tau fibril ThT | KDM4E inh | HPGD block | Tau fluor counter | Tau FP inhib
Cc1cc(NC(=O)CN2CCOCC2)n(-c2ccccc2)n1 | . | -8% | 6% | . | -6% | 5%
O=C(CN1C(=O)C2CCCN2c2ncc(Cl)cc21)NCc1ccc2c(c1)OCO2 (centres undefined) | ? | -9% | 14µM* | -9% | -2% | -2%
Cc1c(C(=O)N2CCCCC2)sc(NC(=O)C(C)C)c1C#N | 3% | 5% | 6% | 13µM* | 4% | 6%
O=[N+]([O-])c1ccc(C2=NN(c3ccccc3)C(c3ccco3)C2)cc1 (centres undefined) | . | 5µM* | -2% | . | -24% | 11%
COc1ccc2c(C)c(C)c(=O)oc2c1OC | ? | -3% | ? | . | -2% | 4%
O=C(Nc1cccc(C(=O)N2CCCCCC2)c1)c1ccco1 | 4% | 0% | 2% | 25µM* | 5% | 2%
O=C(c1ccc(C(=O)N2CCCCCC2)cc1)N1CCCCCC1 | 18µM* | 0% | 1% | 7.9µM* | -1% | -4%
O=C(CSc1ccsc1[N+](=O)[O-])NCCc1ccc(Cl)cc1 | 17% | -14% | -2% | -11% | -19% | 5%
CCOC(=O)c1c(C)oc2c1c1c(c3ccccc32)OCN(CCCC(=O)O)C1 | 7.9µM* | ? | 10µM* | . | ? | 0%
COc1ccc2c(c1)/C(=N/N1C(=O)c3ccccc3C1=O)C(=O)N2 | ? | ? | -1% | . | -12% | 1%
CCCCNC(=O)/C(C#N)=C/c1ccc(F)cc1F | 1% | -12% | -11% | . | -2% | 12%
COc1ccc(-c2cc(C(F)(F)F)n3nc(-c4ccc(Cl)cc4)cc3n2)cc1OC | . | -20% | . | . | -9% | 4%
C=CCn1c(CNc2ccccc2)nnc1SCC(=O)N/N=C/c1ccccc1O | ? | -6% | 14µM* | -19% | -19% | 10%
COc1ccc(-c2nc3ccccc3s2)cc1NC(=O)c1ccccc1OC | . | 1% | . | . | -22% | -9%
CCOc1ccc(-n2nc(CO)c(C(=O)NCc3ccc(Cl)cc3)n2)cc1 | . | -9% | . | . | -7% | -6%
COc1ccc(C(=O)NC(=S)Nc2ccc(Cc3ccncc3)cc2)cc1 | 14µM* | ? | -7% | . | -24% | -2%
COc1ccc(C)cc1-n1c(C)cc(C=O)c1C | ? | -4% | -10% | . | -6% | 0%
O=C(CSc1nc2ccc(NC(=O)C3CCCCC3)cc2s1)NCC1CCCO1 (centres undefined) | -3% | -7% | -6% | 28µM* | -7% | 5%
O=C(CSCc1ccccc1)N/N=C/c1ccc(OCC(=O)N2CCCCC2)cc1 | -17% | ? | -1% | -25% | -13% | -2%
CC(=O)c1cccc(NC(=O)CC2Oc3ccc(C)cc3NC2=O)c1 (centres undefined) | 3.2µM* | -14% | 5% | 1% | -10% | 1%
CCc1ccc(Nc2c([N+](=O)[O-])c(=O)oc3ccccc23)cc1 | . | ? | 5% | . | -17% | -2%
CCOC(=O)c1c(C)[nH]c(N=Nc2ccccc2C)c1C | -1% | 5µM* | 0% | -14% | ? | 5%
COc1ccc(CCNC(=O)Cn2c(=O)n(-c3cc(OC)c(OC)c(OC)c3)c(=O)c3ccccc32)cc1OC | . | -16% | . | . | -17% | -6%
